Sampled rows, rich in hits. Any-hit rate of the full collection: about 1.3%.
IL2 activator – qHTS of IL-2 Activators; activation, % (series mostly up to about 46 µM); IL-2 activation reporter assay, cell-based qHTS; stimulated with anti-CD3/CD4/CD28 beads; in transgenic mouse T cells; hit rate 0.065% among 360,000; in the data active = activation above about 50%; inconclusive = mostly about 30% to 49%; note: 0% is about no effect
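Quantitative HTS in unstimulated transgenic mouse T cells, with memory T cells as non-tolerant control and PMA/ionomycin as tolerance-bypass control. Compound pretreatment lasted 60 minutes before 18 h bead stimulation; EGFP/DsRed fluorescence read.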
TCR activator – Activators of T cell receptors: qHTS campaign; 330,000 tested, under 10 active; AID 504894, 2011; Potency, µM (titrated, usually from 9.22 µM), without a hit: at the highest dose activation of IL-2 secretion, most hits filed as activators; primary human leukocytes, anti-CD3, IL-2 HTRF, 48 h; note: % of control where 0% means no effect
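Primary human leukocytes receive a-CD3 beads and test compound and are incubated 48 hr. Secreted IL-2 is then assayed by HTRF, measuring 665nm acceptor emission after 320nm excitation of the europium donor.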
BRCA1 expr up – qHTS Assay to Identify Small Molecule Activators of BRCA1 Expression. MCF7-BRCA1-FFLuc reporter, luminescence, 48 h; response scale: scaled: vehicle 0%, 10 µM genistein 100%. Potency, µM (top dose mostly 46.1 µM), inactives show top-dose activation, most hits filed as activators. hit rate 1.1% among 380,000; note: potency is the fitted concentration of half-maximal effect; nearly all actives have a fitted effect of over 80% in size
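MCF7-BRCA1-FFLuc cells, 2000/well in phenol-red-free MEM, attached 2 h then treated 48 h at 37 C. Luciferase luminescence read 15 min after reagent; normalized to genistein maximum activation (10microM) and DMSO, concentration-response fitted.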
p53 reactivator – qHTS assay for re-activators of p53 using a Luc reporter; AID 504706, 2011; H1299 p53-A138V BP100-luciferase reporter, luminescence, 24 h; hit rate 0.063% among 320,000; Potency, µM (titrated, usually from 92.2 µM), for inactives: top-dose activity change, positive = activation, hits mostly activators; note: potency is the fitted concentration of half-maximal effect; % of control where 0% means no effect; nearly all actives have a fitted effect of over 45% in size
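p53-null H1299 cells stably carrying temperature-sensitive p53-A138V and a BP100-luciferase reporter were pinned with compounds (4-point, 1:5 series) and held 24 hrs at 37 deg C. Luminescence was read 10 min after detection reagent.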
Mito fusion yeast – qHTS Assay for Small Molecule Inhibitors of Mitochondrial Division or Activators of Mitochondrial Fusion. S. cerevisiae fusion-defective mutant growth rescue, CellTiterGlo 48 h. Potency, µM (series often up to 46.1 µM), for inactives: at the highest dose growth rescue (activation), hits mostly activators. hit rate 0.23% among 320,000. AID 485298, 2010; note: potency is the fitted concentration of half-maximal effect; % of control where 0% means no effect; nearly all actives have a fitted effect of over 45% in size
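Read-out: ATP-based luminescence (CellTiterGlo, 10 min ambient) reporting growth of fusion-defective ts yeast after 48 hours at 37C on glycerol/ethanol YPEG medium in the presence of compound.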
Starred values were filed as active, the others as inactive; u = inconclusive; x = no result given; [ ] = another dose, or the depositor's remark. Unless noted, calls come from the whole dose curve; as a rule, active = well fitted curve in the direction sought with a large enough effect; inconclusive = small, poorly fitted or top-dose-only effect, or another doubt; inactive = no such curve, though single readings can be large; an effect the other way counts as inactive or inconclusive.

SMILES | IL2 activator | TCR activator | BRCA1 expr up | p53 reactivator | Mito fusion yeast
O=C(CSCc1ccccc1)N1CCN(c2ccc(F)cc2)CC1 | -1.9 | 5.2% | 26.0% | u | 4.4%
O=C(Cn1cc(SCc2ccc(F)cc2)c2ccccc21)N1CCOCC1 | 0.3 | 0.1%[46.1 µM] | 87.0% | 28.2µM* | 6.3%
Cn1nc(-c2cccnc2)nc2c(=O)n(C)c(=O)nc1-2 | x | x | -79.7% | x | x
CCn1c2ccccc2c2cc(/C=C3\C=Cc4ccccc43)ccc21 | x | x | 0.0% | x | x
Oc1ccc(Cl)cc1CNCC1CCCO1 (stereo not given) | -2.5 | -4.3% | -1.0% | 4.7% | 0.9%
CCC(C(=O)Nc1ccc2c(c1)OCCO2)n1nnc2ccccc2c1=O (stereo not given) | -2.7 | -0.7% | 10µM* | 9.6% | 3.3%
O=C(Cc1ccccc1)c1ccc(O)cc1 | 0.4 | 6.5% | 11.2µM* | x | x
CCn1nc(-c2ccccc2C)nc2c(=O)n(C)c(=O)nc1-2 | x | x | -77.9% | x | x
CCn1nnc2c(N3CCCC3)ncnc21 | x | x | 30.3% | x | x
Clc1ccccc1COc1ccc(/C=N/n2cnnc2)cc1 | 0.6 | 4.1%[46.1 µM] | 50.6% | -10.5% | 6.5%
Cc1cc(C(=O)O)ccc1-n1c(C)cc(/C=C2\SC(=O)NC2=O)c1C | -2.1 | -2.5% | 15.7% | -18.0% | 1.7%
C1=Cc2ccccc2/C1=C\c1cccc(/C=C2\C=Cc3ccccc32)c1 | x | x | 12.0% | x | x
Cc1ccc(-n2nnnc2SCC(=O)NCC2CCCO2)cc1C (stereo not given) | -0.2 | -2.5% | -10.0% | 8.0% | -5.6%
CCC(=O)c1ccc(OCc2ccc(C#N)cc2)cc1 | -1.1 | -2.3% | 3.55µM* | u | -2.0%
c1ccc(OCCNc2ccn3nc(-c4ccccc4)cc3n2)cc1 | -0.4 | x | u | x | x
O=C(Nc1ccc(NC(=O)c2sc3ccccc3c2Cl)cc1Cl)c1ccco1 | -4.3 | x | 7.94µM* | -3.1% | 2.0%
O=C(Nc1nnc(CCc2ccccc2)s1)c1ccco1 | 0.7 | -5.8% | 67.4% | u | 1.3%
COc1ccc(C(=O)Nc2ccccc2C(N)=O)cc1 | -0.3 | x | 6.31µM* | u | -1.7%
O=C(Nc1nnc(Cc2ccccc2)s1)c1ccco1 | 3.6 | 0.1% | 12.6µM* | 14.3% | 3.8%
c1csc(-c2noc(COc3ccc4c(c3)CCCC4)n2)c1 | -2.6 | x | 3.98µM* | u | 8.6%
O=C(COC(=O)c1ccc(O)cc1)c1ccc2c(c1)OCCO2 | 0.4 | 7.8% | 10µM* | 25.2% | 2.7%
COc1cccc2cc(CC(=O)c3ccc(C)c(C)c3)c(=O)oc12 | -0.3 | 6.3% | 11.2µM* | 1.9% | 7.0%
O=Cc1ccc(OCc2ccc3c(c2)OCO3)cc1 | 0.6 | -1.4% | 2.82µM* | x | 0.5%
Cc1c(-c2ccccc2)n(-c2ccccc2O)c2nc3c(c(=O)n(C)c(=O)n3C)n12 | x | x | -10.9% | x | x
CCS(=O)(=O)c1ccc(O)c(NC(=O)CCCC(=O)O)c1 | -1.5 | 0.3% | 2.3% | 0.5% | -3.7%
SMILES | IL2 activator | TCR activator | BRCA1 expr up | p53 reactivator | Mito fusion yeast
O=C(CCc1ccc(O)cc1)NN=Cc1ccc2c(c1)OCO2 | -0.5 | x | 0.0% | x | x
O=C(/C=C/c1cccs1)c1ccc(NC(=O)c2cccc(Br)c2)cc1 | -2.4 | x | 11.2µM* | 6.9% | 19.0%
O=C(Nc1ccc2c(c1)OCO2)c1ccc2sc([C@@H]3O[C@H](CO)[C@H](O)[C@H](O)[C@H]3O)nc2c1 | 0.2 | x | 4.7% | x | x
Cc1ccc(C)c(N2CCN(S(=O)(=O)c3c(C)noc3C)CC2)c1 | 0.5 | 3.7% | -2.6% | -0.8% | u
Cc1ccc(N2C(=O)N(CC(=O)C(C)(C)C)c3ccccc3S2(=O)=O)cc1C | x | x | 0.0% | x | x
O=C(Cc1c[nH]c2ccccc12)N1CCc2ccccc21 | 2.5 | 2.5% | 11.2µM* | 29.2% | 10.0%
Cc1ccc(NC(=O)c2cnn3c(C(F)F)cc(-c4ccccc4)nc23)cc1F | x | x | -14.0% | x | x
Cc1nc(CC(=O)Nc2nc(-c3ccccc3)cs2)cs1 | 0.0 | -0.4% | 11.2µM* | u | 1.0%
O=C1c2ccccc2NC(c2ccc(OCc3ccccc3)c(OCc3ccccc3)c2)N1Cc1ccco1 (stereo not given) | x | x | -9.6% | x | x
O=C(NNCc1ccccc1)c1ccccn1 | -0.5 | -5.2% | 1.12µM* | x | x
Nn1c(CSc2ccccn2)nc2ccccc2c1=O | 0.2 | -2.6% | 10µM* | u | -1.1%
O=C(COc1ccc(Cl)cc1Cl)NCc1ccco1 | -0.1 | -2.4% | 10µM* | u | 0.4%
C=CCc1cccc(C=NNC(=O)CN2CCN(Cc3ccccc3)CC2)c1O | x | x | x | x | 4.5%
Nc1nc(N)nc(-c2cccc(Br)c2)n1 | -0.3 | -8.1% | 12.6µM* | x | x
COc1cccc(NC(=O)C2CCN(c3nc4ccccc4nc3C(F)(F)F)CC2)c1 | x | x | -13.0% | x | x
N#C/C(=N\Nc1ccccc1)C(=N)N1CCCCCC1 | 0.1 | 1.5% | 2.51µM* | 8.2% | -3.8%
COc1ccc(NC(=O)c2sc3nc(N4CCOCC4)c4c(c3c2N)CC(C)(C)OC4)cc1 | -3.7 | -7.6% | 2.8% | 4.8% | 0.0%
COc1c(C)cccc1C(=O)Nc1ccc(N2CCOCC2)c(Cl)c1 | -1.1 | 2.3% | 2.51µM* | u | 5.9%
Cc1ccc(-c2csc(N)n2)cc1 | -0.2 | 5.2% | 10µM* | x | x
C=CC(C)=C[C@@]1(C)SC(=O)C(C)=C1O | x | x | x | x | -14.4%
CN1CCN(c2nc(-c3cc4ccccc4o3)cs2)CC1 | -0.1 | 0.3%[46.1 µM] | 53.9% | u | -4.8%
COc1ccccc1C1N=C(Nc2nc3ccccc3o2)NC2=C1C(=O)CC(C)(C)C2 (stereo not given) | x | x | -36.2% | x | x
O=C(COc1ccccc1)N1CCc2ccccc21 | -4.3 | 1.5%[46.1 µM] | 99.7% | u | 4.6%
CNC(=S)Nc1cccc(C(=O)OC)c1 | 0.4 | -2.4% | 7.08µM* | 11.1% | 6.3%
Cc1nn(-c2ccccc2)c2c1C1(C(=O)Nc3ccccc31)N1C(=N2)Sc2ccccc21 (stereo not given) | 0.1 | 0.0% | -68.6% | -19.0% | 17.8µM*
CCN(CC)C(=S)SCC(=O)c1ccccc1 | -0.5 | 0.3% | 7.94µM* | 6.2% | -3.9%
COc1ccc(-c2csc(N)n2)cc1 | 0.6 | -2.1% | 10µM* | u | 8.6%
C[N+]1(CC(=O)c2ccc3ccccc3c2)CCOCC1 | x | x | 0.0% | x | x
O=S(=O)(Nc1cccc(-c2ccc(N3CCCCCC3)nn2)c1)c1ccccc1F | 6.6 | -1.0% | 12.6µM* | u | -4.0%

Bioassay records from PubChem.
